Laboratory results from the supplement of paper PMC7335073.
Over roughly 4,100 sequences, “relative CpG methylation activity (normalised to average over all NNNCGNNN flanks)” has its median near 0.94; the highest 2% begin near 1.9. The sample holds the highest values, similar sequences and a random draw of the others, so the mix is not that of the screen.

These sequences were tested against DNMT3B catalytic domain (mouse) (UniProt O88509) (assay: relative CpG methylation activity (normalised to average over all NNNCGNNN flanks) (relative (1 = mean)); higher = more methylation of the central CpG). Settings: system: in vitro, murine catalytic domain; CpG state: hemimethylated substrate pool; residues: 558-859.
Sequence of DNMT3B catalytic domain (mouse) (O88509 558-859): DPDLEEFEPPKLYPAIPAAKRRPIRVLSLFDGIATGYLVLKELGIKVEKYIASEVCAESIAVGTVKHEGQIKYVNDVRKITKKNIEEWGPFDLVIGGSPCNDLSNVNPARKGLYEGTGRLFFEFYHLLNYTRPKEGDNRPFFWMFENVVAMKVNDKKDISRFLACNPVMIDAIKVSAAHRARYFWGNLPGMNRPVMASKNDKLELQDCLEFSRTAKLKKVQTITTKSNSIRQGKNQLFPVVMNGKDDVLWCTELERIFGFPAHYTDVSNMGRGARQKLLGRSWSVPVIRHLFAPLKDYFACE
Protocol: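 Deep enzymology: a pool of dsDNA substrates with a central CpG flanked by 10 random nucleotides on each side was methylated by the murine DNMT3A or DNMT3B catalytic domain (0.8 mM SAM, 37 °C, 60 min). Methylation was then read out by hairpin ligation, bisulfite conversion and NGS. Values are the average methylation of each NNNCGNNN context (±3 flanks; the outer flanks are random and averaged over), normalised to the overall mean, so 1 = average activity.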

Sequence | relative CpG methylation activity
ACCCGGAT | 0.954
GCGCGCCA | 0.631
GTACGGCT | 1.56
TATCGGAT | 1.18
CAACGAGC | 1.74
TTTCGGCA | 1.69
CCCCGAGG | 1.5
ATACGATC | 2.12
AGCCGAGC | 1.24
GCACGTGG | 0.497
ATACGATA | 2.03
ACACGGCA | 1.89
CAACGATC | 1.94
TATCGGCG | 1.79
GTCCGTCT | 0.827
ATACGGCC | 2.01
CAGCGACA | 0.777
AATCGGCA | 1.74
CCACGGGA | 1.42
TTTCGATA | 1.81
GTACGGAC | 1.51
AAACGGCC | 1.76
ATACGATG | 1.63
CTACGCCA | 1.78
TTGCGAAG | 0.966

Sequence | relative CpG methylation activity
TTTCGGGA | 1.79
GCTCGATG | 1
ACCCGGCT | 1.67
TCACGGCG | 1.89
GGCCGTGG | 0.0382
TTACGAAC | 1.96
TTTCGATC | 1.95
GCCCGGCT | 1.4
GTACGGTA | 1.61
CAACGTCA | 1.15
ACACGATA | 1.75
ATTCGCGC | 0.947
AGTCGGTG | 0.863
TTACGATA | 1.94
CGCCGTAG | 0.147
GTTCGCAA | 0.436
TGTCGCCC | 0.734
ATACGGAG | 1.21
CACCGCGT | 0.402
CCCCGAGC | 1.93
GACCGCAA | 0.281
GTACGCGT | 1.4
GTACGGTC | 1.87
CTACGAGT | 1.96
TCTCGAGC | 1.53

Sequence | relative CpG methylation activity
GTTCGTAC | 1.18
TACCGGCC | 1.52
CAACGAGA | 1.94
TGACGAGT | 1.21
TATCGAGG | 1.5
ATACGGGT | 1.73
CATCGCTA | 0.882
ACGCGTAG | 0.632
TTACGTAT | 1.19
ACGCGTGG | 0.317
ATCCGCCG | 0.929
ATGCGGAC | 0.76
ATCCGAGT | 1.37
GAACGAGA | 1.76
CTTCGGGC | 2.18
CTACGGGG | 1.9
TCCCGGCA | 1.62
CAACGAGT | 1.47
TCACGAGT | 1.49
ACACGGCC | 1.94
ACACGGCT | 1.89
AAACGAGA | 1.9
ATCCGGCG | 1.82
TAGCGCCT | 0.72
CCGCGGTC | 1.43

Sequence | relative CpG methylation activity
GATCGTTG | 0.455
TCCCGTTA | 0.532
ATACGGTA | 1.64
TAGCGCCC | 0.741
GTACGAGT | 1.48
TTGCGGCT | 1.95
GTTCGGTC | 1.15
GTTCGATC | 1.3
CAACGGCT | 1.92
TTACGGAA | 1.64
TACCGCTG | 0.389
TCTCGAGA | 1.96
TCACGCTT | 1.36
GCTCGTCA | 0.561
GGCCGCGC | 0.361
CCACGGCA | 1.74
CCTCGGTT | 1.13
CGACGGCA | 1.82
TTACGGTT | 1.85
GGCCGAGC | 1.53
CAGCGGTG | 0.603
GTACGGGG | 1.6
ATACGGCT | 1.89
CCCCGGCC | 1.77
ACACGATC | 1.75

Sequence | relative CpG methylation activity
GCACGGCC | 1.77
CCCCGAGA | 1.68
TACCGTGT | 0.198
CCACGGCC | 1.7
ATTCGGCG | 1.77
CAACGGGA | 1.82
ATACGAAT | 1.64
CCTCGAGT | 1.5
ATACGAGT | 1.92
CAACGGCA | 1.74
ATTCGAGA | 1.83
CTACGAGC | 2.12
GGCCGACT | 0.91
AGTCGTCG | 0.57
CTCCGAGA | 1.73
CTTCGAGA | 1.95
CTTCGGGT | 1.33
TCTCGCGG | 0.647
GACCGGCT | 1.19
ACCCGCGA | 0.371
CTACGAAT | 1.56
GTTCGTGA | 0.411
GTACGGGA | 1.73
CACCGGGT | 1.06
GTACGGAG | 1.39

Sequence | relative CpG methylation activity
ATTCGCAG | 0.453
AAGCGTGC | 0.448
TTACGGTA | 2.02
TTCCGAAG | 1.32
CCTCGCCA | 1.05
CTTCGAAC | 1.98
GAACGGCA | 1.84
TCTCGGCC | 1.96
GATCGATC | 1.48
ACGCGTGA | 0.523
GAACGTGC | 1.03
TGCCGGGG | 0.469
TTCCGAGT | 1.83
TTACGAGA | 1.84
CTACGGAC | 1.64
CCTCGGCC | 1.66
CTACGGAG | 1.52
ACTCGGCA | 1.42
CCCCGGCA | 1.72
ATTCGAGG | 1.29
GTTCGGCA | 1.88
TTACGGGA | 1.92
CTACGATG | 1.83
CTGCGCCA | 1.17
CTACGAGA | 1.96

Sequence | relative CpG methylation activity
AGTCGGCT | 1.79
GTACGATC | 1.73
TTCCGGCG | 2.04
AGCCGAAA | 0.798
ATTCGAAC | 1.69
TATCGGAA | 0.708
CGCCGGTC | 1.23
ACGCGTTC | 0.658
GTCCGATC | 1.77
CTCCGGGC | 2.05
AAACGCGC | 1.46
ACTCGGCC | 1.62
TTCCGGTA | 1.33
CTACGAAG | 1.6
CAACGCGA | 0.965
GTTCGGGT | 1.37
TCCCGAGC | 2.01
TCTCGGTT | 0.917
CTTCGGCG | 1.67
TTACGTCT | 1.64
TTCCGAGC | 1.9
CGACGGCG | 1.93
TCTCGGCT | 1.8
ATACGGGA | 1.66
TCACGGCT | 1.83

Sequence | relative CpG methylation activity
TCCCGGCT | 1.95
GTACGAGC | 1.83
TGACGGCA | 1.53
GTCCGTAT | 0.661
GAGCGTAT | 0.648
TTACGATT | 2.01
CTCCGAGC | 2.06
TGACGCCT | 1.11
GCACGAGC | 1.79
TTCCGATT | 1.75
AGTCGATC | 1.7
CGTCGATA | 1.84
CTACGGCC | 1.96
GTCCGGGC | 1.53
GTACGGCA | 1.9
AGTCGGAT | 0.542
ACCCGATT | 1.41
TTACGGTG | 1.52
ATCCGAGA | 1.4
GTACGCCT | 1.73
CGACGTGC | 0.674
CCCCGGCT | 2.05
TTCCGGCT | 1.61
TAACGAGA | 1.72
ATACGAGG | 1.72

Sequence | relative CpG methylation activity
ATTCGGGC | 1.72
TCTCGAGT | 1.45
GCACGGCA | 1.79
GCACGCTG | 0.98
GTGCGTCA | 0.799
GATCGCTG | 0.405
CCTCGAAT | 1.3
ATCCGAGC | 1.68
CGTCGTGT | 0.248
AAACGTTA | 0.806
TTTCGGCT | 2.04
CGACGGCC | 1.46
ATACGGTC | 1.68
GCTCGGGA | 1.17
CTACGGCG | 2.04
CATCGATC | 1.81
CTACGGCT | 2.28
AGTCGTGG | 0.341
GTACGACT | 1.46
